Values joined by “and” are separate entries in the source; they are usually repeats but may differ in a detail not shown here. Identical values can stand only once. Active and inactive are the calls of the source. Unless noted, how the calls were made is not given here.
System: not listed separately
Experiment: differential killing of epithelial or mesenchymal cells, primary screen, imaging, PC-3E GFP, TEM4-18 mCherry, co-culture (AID 1345086;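 active means compounds killing one labelled cell type while sparing the other, by normalised counts and ratio limits, not self-fluorescent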;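 further: cells exposed to compound for 72 h before imaging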;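 on red/green cell ratio (normalised): normalised mesenchymal count divided by normalised epithelial count so high means epithelial killing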)
Conditions: imaging cell counts, at 1 µM, actives lie on both sides, counts scaled to control wells, 1 = unselective

SMILES | red/green cell ratio (normalised)
CCOC(=O)[C@H](CCc1ccccc1)N[C@@H](C)C(=O)N1[C@H](C(=O)O)C[C@@H]2CCC[C@@H]21 | 0.83 (inactive)
O=C1CCc2ccc(OCCCCN3CCN(c4cccc(Cl)c4Cl)CC3)cc2N1 | 0.72 (inactive)
CC(c1cc2ccccc2s1)N(O)C(N)=O (centres undefined) | 0.83 (inactive)
CN1CCN(CCCN2c3ccccc3Sc3ccc(Cl)cc32)CC1 | 1.2 (inactive)
Cc1ncc([N+](=O)[O-])n1CCO | 1.23 (inactive)
Cc1cn([C@H]2C=C[C@@H](CO)O2)c(=O)[nH]c1=O | 0.8 (inactive)
CC(=O)Oc1ccccc1C(=O)Nc1ncc([N+](=O)[O-])s1 | 0.75 (inactive)
CN(C/C=C/C#CC(C)(C)C)Cc1cccc2ccccc12 | 1.03 (inactive)
CC(C)c1nc(CN(C)C(=O)N[C@H](C(=O)N[C@@H](Cc2ccccc2)C[C@H](O)[C@H](Cc2ccccc2)NC(=O)OCc2cncs2)C(C)C)cs1 | 1.06 (inactive)
COc1cc2nc(N3CCN(C(=O)C4COc5ccccc5O4)CC3)nc(N)c2cc1OC (centres undefined) | 0.65 (inactive)
Nc1ccn([C@H]2CC[C@@H](CO)O2)c(=O)n1 | 0.76 (inactive)
Cc1nc2n(c(=O)c1CCN1CCC(c3noc4cc(F)ccc34)CC1)CCCC2 | 0.98 (inactive)
Cc1ccnc2c1NC(=O)c1cccnc1N2C1CC1 | 0.79 (inactive)

Same assay, conditions: imaging cell counts, measured here: epithelial PC-3E GFP cell survival, at 1 µM

SMILES | normalised cell number
CCOC(=O)[C@H](CCc1ccccc1)N[C@@H](C)C(=O)N1[C@H](C(=O)O)C[C@@H]2CCC[C@@H]21 | 1.1
O=C1CCc2ccc(OCCCCN3CCN(c4cccc(Cl)c4Cl)CC3)cc2N1 | 1.31
CC(c1cc2ccccc2s1)N(O)C(N)=O (centres undefined) | 1.22
CN1CCN(CCCN2c3ccccc3Sc3ccc(Cl)cc32)CC1 | 0.97
Cc1ncc([N+](=O)[O-])n1CCO | 0.93
Cc1cn([C@H]2C=C[C@@H](CO)O2)c(=O)[nH]c1=O | 1.35
CC(=O)Oc1ccccc1C(=O)Nc1ncc([N+](=O)[O-])s1 | 1.31
CN(C/C=C/C#CC(C)(C)C)Cc1cccc2ccccc12 | 1.32
CC(C)c1nc(CN(C)C(=O)N[C@H](C(=O)N[C@@H](Cc2ccccc2)C[C@H](O)[C@H](Cc2ccccc2)NC(=O)OCc2cncs2)C(C)C)cs1 | 1.14
COc1cc2nc(N3CCN(C(=O)C4COc5ccccc5O4)CC3)nc(N)c2cc1OC (centres undefined) | 1.28
Nc1ccn([C@H]2CC[C@@H](CO)O2)c(=O)n1 | 1.16
Cc1nc2n(c(=O)c1CCN1CCC(c3noc4cc(F)ccc34)CC1)CCCC2 | 1.02
Cc1ccnc2c1NC(=O)c1cccnc1N2C1CC1 | 1.34

Same assay, conditions: imaging cell counts, measured here: mesenchymal TEM4-18 mCherry cell survival, at 1 µM

SMILES | normalised cell number
CCOC(=O)[C@H](CCc1ccccc1)N[C@@H](C)C(=O)N1[C@H](C(=O)O)C[C@@H]2CCC[C@@H]21 | 0.91
O=C1CCc2ccc(OCCCCN3CCN(c4cccc(Cl)c4Cl)CC3)cc2N1 | 0.94
CC(c1cc2ccccc2s1)N(O)C(N)=O (centres undefined) | 1.01
CN1CCN(CCCN2c3ccccc3Sc3ccc(Cl)cc32)CC1 | 1.16
Cc1ncc([N+](=O)[O-])n1CCO | 1.13
Cc1cn([C@H]2C=C[C@@H](CO)O2)c(=O)[nH]c1=O | 1.09
CC(=O)Oc1ccccc1C(=O)Nc1ncc([N+](=O)[O-])s1 | 0.98
CN(C/C=C/C#CC(C)(C)C)Cc1cccc2ccccc12 | 1.37
CC(C)c1nc(CN(C)C(=O)N[C@H](C(=O)N[C@@H](Cc2ccccc2)C[C@H](O)[C@H](Cc2ccccc2)NC(=O)OCc2cncs2)C(C)C)cs1 | 1.21
COc1cc2nc(N3CCN(C(=O)C4COc5ccccc5O4)CC3)nc(N)c2cc1OC (centres undefined) | 0.83
Nc1ccn([C@H]2CC[C@@H](CO)O2)c(=O)n1 | 0.88
Cc1nc2n(c(=O)c1CCN1CCC(c3noc4cc(F)ccc34)CC1)CCCC2 | 1
Cc1ccnc2c1NC(=O)c1cccnc1N2C1CC1 | 1.05

System: Aerobactin synthetase IucA (Klebsiella pneumoniae)
Experiment: IucA aerobactin synthetase inhibitors, biochemical, Tocris library, absorbance (AID 1345561);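 further: 100% = enzyme without compound and 0% = no enzyme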
Conditions: purified IucA enzyme assay, absorbance (OD) read-out; stronger effect = lower value; concentration not given here

SMILES | remaining activity
CN(C)CCCSc1ccccc1NC(=O)/C=C/c1ccccc1 | 115% (inactive)
CN(CCCN1c2ccccc2CCc2ccccc21)CC(=O)c1ccc(Cl)cc1 | 113% (inactive)
NS(=O)(=O)Cc1noc2ccccc12 | 96.2% (inactive)
Clc1ccc2nsnc2c1NC1=NCCN1 | 113% (inactive)
Brc1c(NC2=NCCN2)ccc2nccnc12 | 80.2% (inactive) and 100% (inactive)
CN1[C@@H]2CC[C@H]1CC(OC(=O)c1c[nH]c3ccccc13)C2 (some centres undefined) | 107% (inactive)
NC(=O)OCC(COC(N)=O)c1ccccc1 | 104% (inactive)
COc1cccc2c1C(=O)c1c(O)c3c(c(O)c1C2=O)C[C@@](O)(C(=O)CO)C[C@@H]3O[C@H]1C[C@H](N)[C@H](O)[C@H](C)O1 | 110% (inactive)
CC(Cc1ccccc1)(NC(=O)CN)c1ccccc1 (centres undefined) | 116% (inactive)
O=C1CC2(CCCC2)CC(=O)N1CCNCC1COc2ccccc2O1 (centres undefined) | 96.6% (inactive)
CCN1CCC[C@H]1CNC(=O)c1cc(S(N)(=O)=O)ccc1OC | 123% (inactive)
O=C(c1ccc(F)cc1)C1CCN(CCn2c(=S)[nH]c3ccccc3c2=O)CC1 | 106% (inactive)
CCN1CCC[C@H]1CNC(=O)c1c(O)c(Cl)cc(Cl)c1OC | 118% (inactive)
NC1CCN(c2cccc(Cl)n2)CC1 | 113% (inactive)
CNCCCCOc1ccccc1Cc1ccccc1 | 120% (inactive)
C[C@@H]1CN(CCCn2c3ccccc3c3ccccc32)C[C@H](C)N1 | 123% (inactive)
COc1cc(-c2ccc(=O)[nH]n2)ccc1OC(F)F | 112% (inactive)
Nc1nc(F)nc2c1ncn2[C@@H]1O[C@H](CO)[C@@H](O)[C@@H]1O | 101% (inactive)
O=C1N(c2ccccc2)c2ccccc2C1(Cc1ccncc1)Cc1ccncc1 | 110% (inactive)
CCN(CC)CC1CCCCN1CC(=O)N1c2ccccc2C(=O)Nc2cccnc21 (centres undefined) | 116% (inactive)

Reference: PubChem BioAssay
